Screening data (PubChem)
Pol iota inh – qHTS for Inhibitors of Polymerase Iota | Pol iota fluorescent replication assay, 10 min | Potency, µM (top dose mostly 115 µM), inactives show top-dose activity, negative = inhibition, actives largely listed as inhibitors | hit rate 1% among 390,000 | AID 588590, 2011
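Fluorescent replication assay read twice, at 0 min and 10 min after adding 50 nM (final) substrate. Enzyme (10 nM) and compounds were first incubated 15 min at room temperature; enzyme-free buffer wells were negative controls.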
POLH inh – qHTS for Inhibitors of Polymerase Eta; DNA polymerase eta (Homo sapiens), Q9Y253; recombinant Pol eta, fluorescent DNA replication assay; Potency, µM (doses to about 114 µM), inactives show at the top dose activity change, negative = inhibition, hits mostly inhibitors; hit rate 1.2% among 390,000; further: on the % scale 0 is the no-effect control and ±100 the full control effect
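Pol eta at 10 nM preincubated with compounds 15 min at room temperature; reaction started with fluorescent substrate (50 nM final) and read kinetically at 0 and 10 min.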
Pol beta inh – qHTS Assay for Inhibitors of DNA Polymerase Beta. P06746. Pol beta primer extension/strand displacement, fluorescence kinetic. Potency, µM (titrated, usually from 114 µM), for inactives: at the highest dose activity change, negative = inhibition, hits mostly inhibitors. hit rate 1.3% among 340,000; further: on the % scale 0 is the no-effect control and ±100 the full control effect
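Homogeneous kinetic assay of primer extension and strand displacement by 10 nM Pol beta, preincubated 15 min at room temperature with compound before 50 nM substrate (final) was added. Read at 0 and 10 min; four-parameter Hill fit.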
L3MBTL1 block – qHTS Assay for the Inhibitors of L3MBTL1; hit rate 0.66% among 230,000; AID 485360, 2010; AlphaScreen L3MBTL1–H3K9me1 peptide binding; Potency, µM (titrated, usually from 57.1 µM), inactives show at the highest dose activity, negative = inhibition, actives largely listed as inhibitors; Lethal(3)malignant brain tumor-like protein 1 (Homo sapiens), Q9Y468; further: on the % scale 0 is the no-effect control and ±100 the full control effect; nearly all actives have a fitted effect of over 60% in size
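L3MBTL1 50 nM + b-AHA-H3(1-15)K9me1 75 nM, 30 min RT; compound added, 30 min RT; streptavidin donor/Ni-chelate acceptor beads 10 ug/mL each final, 30 min RT dark; AlphaScreen read.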
Pol kappa inh – qHTS for Inhibitors of Polymerase Kappa; DNA polymerase kappa (Homo sapiens), Q9UBT6; purified Pol kappa, fluorescent DNA synthesis assay, 10 min; Potency, µM (titrated, usually from 107 µM), for the others: at the top dose activity, negative = inhibition, hits mostly inhibitors; hit rate 0.53% among 400,000; AID 588579, 2011; further: on the % scale 0 is the no-effect control and ±100 the full control effect
Target sequence (Q9UBT6 whole entry, looked up): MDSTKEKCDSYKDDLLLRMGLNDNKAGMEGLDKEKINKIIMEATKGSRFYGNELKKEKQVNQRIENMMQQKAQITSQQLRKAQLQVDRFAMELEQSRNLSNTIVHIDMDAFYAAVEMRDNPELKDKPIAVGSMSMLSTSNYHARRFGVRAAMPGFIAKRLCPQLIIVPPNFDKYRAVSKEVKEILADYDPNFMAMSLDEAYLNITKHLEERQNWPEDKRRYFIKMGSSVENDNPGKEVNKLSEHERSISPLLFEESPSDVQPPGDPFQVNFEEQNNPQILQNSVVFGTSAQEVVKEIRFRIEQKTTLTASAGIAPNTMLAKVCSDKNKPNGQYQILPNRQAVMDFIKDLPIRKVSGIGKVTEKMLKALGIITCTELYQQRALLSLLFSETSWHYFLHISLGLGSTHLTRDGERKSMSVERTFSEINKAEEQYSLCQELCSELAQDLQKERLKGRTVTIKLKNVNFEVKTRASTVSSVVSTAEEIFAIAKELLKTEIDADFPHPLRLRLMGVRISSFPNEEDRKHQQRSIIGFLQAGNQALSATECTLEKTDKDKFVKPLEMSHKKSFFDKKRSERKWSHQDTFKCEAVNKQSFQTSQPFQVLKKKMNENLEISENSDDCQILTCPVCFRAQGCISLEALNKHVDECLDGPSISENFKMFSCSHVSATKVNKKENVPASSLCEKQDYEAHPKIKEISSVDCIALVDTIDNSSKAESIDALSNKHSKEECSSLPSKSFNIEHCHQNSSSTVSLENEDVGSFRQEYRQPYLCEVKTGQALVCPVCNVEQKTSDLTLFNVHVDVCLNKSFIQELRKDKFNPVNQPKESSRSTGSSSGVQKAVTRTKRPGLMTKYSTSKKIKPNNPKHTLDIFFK
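10 nM Pol kappa was preincubated with compounds for 15 min at room temperature. Reaction started with 50 nM (final) substrate. Fluorescence read kinetically at 0 and 10 min.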
Starred values were filed as active, the others as inactive; u = inconclusive; x = no result given; ! = not active in a repeat; [ ] = remark or other dose. Most compounds without a hit are left out; they make up all but 2.4% or so of the library. The call rests on the fitted dose curve; in most records, active means well fitted curve in the direction sought with a large enough effect; inconclusive means small, poorly fitted or top-dose-only effect, or another doubt; inactive means no such curve, though single readings can be large; an effect the other way counts as inactive or inconclusive. Potency means the concentration at half of the fitted maximal effect.

SMILES | Pol iota inh | POLH inh | Pol beta inh | L3MBTL1 block | Pol kappa inh
COc1cccc(NC(=O)Nc2cc(-c3cn4cccnc4n3)ccc2C)c1 | 7% | -28% | 7.9µM* | x | -4%
C=CSc1sc(Cl)c(N(C)C)c1[N+](=O)[O-] | 23% | -2% | 11% | -10% | -9%
O=C(/C=C/c1ccc(Br)cc1)NC(=O)c1ccccc1O | 56% | -18% | 32µM* | -24% | 0%
COc1ccc(-c2oc3ncn4nc(-c5ccccc5C)nc4c3c2-c2ccc(OC)cc2)cc1 | 11% | -5% | 5% | x | -17%
O=C(Nc1ccccc1C(=O)O)c1cccc(NC(=O)c2ccccc2Br)c1 | 10% | -2% | 22% | -2% | -3%
Cc1ccc(C)c2c(/C=C/c3ccc(N(C)C)cc3)ccnc12 | u | x | x | x | -4%
Cc1ccc(NS(=O)(=O)c2ccc(NC(=O)N3CCCC3)cc2)cc1C | 20% | -8% | 3% | x | -1%[60.1 µM]
C/C=C1\C(OC2OC(CO)C(O)C(O)C2O)OC=C(C(=O)OC)C1CC(=O)OCC1C(C)C(OC(=O)CC2C(C(=O)OC)=COC(OC3OC(CO)C(O)C(O)C3O)/C2=C\C)CC1C(CO)CO (configuration not stated) | 79µM* | u | 25µM* | -12% | 79µM*
O=c1/c(=C/c2ccccn2)sc2nc3ccccc3n12 | 49% | u | u | 5% | -12%
O=C(CSC(=S)N1CCCC1)c1cc(Br)cc(Br)c1O | u | u | 50µM* | x | u
O=[N+]([O-])c1c(Nc2ccc(O)cc2)cc(N2CCOCC2)c2nonc12 | -7% | -14% | -3% | 9% | 15%
Cc1ccc(C)c(N2CCN(C(=O)c3ccc(CS(=O)(=O)c4ccccc4C)o3)CC2)c1 | 10% | -28% | u | -13% | -10%
CCC(C)C(=O)OCC1(c2ccc(C)cc2OC(=O)C(C)C)CO1 (configuration not stated) | u | -17% | 40µM* | x | -25%
Cc1ccccc1C(=O)Nc1nnc(S(=O)(=O)N(C)Cc2ccco2)s1 | -26% | u | -23% | x | u
Cc1ccc(NC(=S)NC(=O)c2sc3ccccc3c2Cl)c(C(=O)O)c1 | x | x | 20µM* | -14% | x
CCOC(=O)c1cccc(NC(=O)Cn2ncc3c(=O)oc4ccccc4c32)c1 | u | 1% | 20% | x | 3%
O=C(Nc1nc(-c2ccccn2)cs1)c1cc(Cl)ccc1[N+](=O)[O-] | 133% | -24% | 3% | 10µM* | -15%
CC(=O)NCc1ccc(C(=O)CSc2nnc(-c3ccncc3)n2Cc2ccccc2)o1 | 22µM* | 20µM* | 20µM* | u | 79µM*
CN(C)CC(C(=O)c1ccccc1)c1ccccc1 (configuration not stated) | 32µM* | -15% | 2% | 14% | -1%
O=C(CN1CCOCC1)Nc1ccccc1C(=O)O | 79µM* | -4% | 1% | x | -7%
COCCN(CC(=O)Nc1cccc(C)c1C)C(=O)c1cc2c(s1)CCC2 | 89µM* | u | x | -25% | u
Cc1cc(/C(N)=N/OC(=O)c2cccc(Cl)c2)no1 | -33%[58.9 µM] | -12% | 89µM* | 1% | -11%
CC1(OC(=O)CCc2ccccc2)C(=O)C=C2C=C(c3ccc(C#N)cc3)N(c3ccccc3)C=C2C1=O (configuration not stated) | 16% | -2% | 20% | x | -8%
COc1ccc(-c2nc3sc(CCNC(=O)c4cccc(C(F)(F)F)c4)c(C)n3n2)cc1 | -22% | -18% | -1% | x | -10%[60.1 µM]
N#Cc1c(Cl)nc(N/N=C/c2ccccc2)c(Cl)c1Cl | 3% | -14% | 20µM* | -15% | -5%
SMILES | Pol iota inh | POLH inh | Pol beta inh | L3MBTL1 block | Pol kappa inh
Nc1c(O)cccc1C(=O)O | 40µM* | -2% | x | x | u
CN(Cc1cnc2nc(N)nc(N)c2n1)c1ccc(C(=O)N[C@@H](CCC(=O)O)C(=O)O)cc1 | 32µM*! | 32µM*! | 40µM* | x | u
CCCCn1c(N)c(N(CC(C)C)C(=O)c2cc(-c3ccco3)nc3ccccc23)c(=O)[nH]c1=O | 40µM* | 28µM* | x | u | u
COCc1ccc(CN2CCc3c([nH]c4ccccc34)C2C(C)(C)C)o1 (configuration not stated) | -10% | -10% | 20µM* | 6% | -19%
CCOc1ccc(CN(C)C(=O)c2cccc(S(=O)(=O)Nc3ccccc3OC)c2)cc1OC | x | -4% | x | x | x
Cc1nnc(NC(=O)C2CC(=O)N(c3ccc4c(c3)OCCO4)C2)s1 (configuration not stated) | u | 1% | x | 7% | -15%
COc1ccc(NC(=O)N(C)C[C@@H]2Oc3ccc(NC(=O)NC(C)C)cc3CC(=O)N([C@H](C)CO)C[C@@H]2C)cc1 | 48% | -11% | x | -3% | -9%
O=C(CSc1oc(-c2ccco2)nc1S(=O)(=O)c1ccc(Cl)cc1)NCC1CCCO1 (configuration not stated) | u | 79µM* | 17% | x | -16%
CCOc1ccc(OCC)c(NC(=O)c2cc(-c3cccs3)nc3ccccc23)c1 | 89µM* | -17% | 2% | x | u
O=C1Cc2c([nH]c3ccc([N+](=O)[O-])cc23)-c2ccccc2N1 | 7% | -6% | x | x | -18%
O=[N+]([O-])c1ccc(O)c2ncccc12 | 41% | -8% | 30% | u | -9%[19.4 µM]
Cc1nc(NC(=O)C(Cl)Cl)sc1C(=O)N(C)C | u | 10µM* | 35µM* | u | -31%
CCOC(=O)C1=C(O)/C(=C/c2ccc(-c3ccccc3C(=O)O)o2)SC1=Nc1ccc(C)cc1 | u | 22µM* | 3% | -1% | 40µM*
O=C(Nc1cccc(Cl)c1)OCC#CCCl | x | x | x | x | 27µM*
Cc1cc(C(=O)COC(=O)c2cc(Cl)ccc2N)c(C)n1Cc1ccco1 | u | -16% | 40µM* | u | -41%
CC1=NN(c2ccccc2)C(=O)C1C(=O)c1cc([N+](=O)[O-])cc([N+](=O)[O-])c1 (configuration not stated) | 16µM* | -4% | 2% | x | -5%
NS(=O)(=O)c1ccc(CCNC(=O)CCC(=O)c2cccs2)cc1 | -19% | 89µM* | x | -5% | -18%
CC1NC(=O)c2cc3ccccc3cc2-n2c1nc1cc(Cl)ccc1c2=O (configuration not stated) | x | -13% | x | x | x
O=C(Oc1cc(=O)oc2c1c(=O)n1c3c(cccc23)CC1)c1ccccc1 | u | -12% | 40µM* | 13% | -8%
COCCCNC(=O)c1cn(C)c(=O)c2c1c1ccccc1n2C | 51% | 0% | 0% | x | -7%
COc1cc(C2C(C#N)=C(N)Oc3n[nH]c(C)c32)ccc1OC(=O)c1ccccc1 (configuration not stated) | -8% | -12% | -23% | -5% | -3%
Cc1cc(C)c2c(N)c(C(=O)Nc3nccs3)sc2n1 | 5% | u | 40µM* | 10% | -21%
c1ccc(CSc2nnnn2-c2ccccc2)cc1 | 39% | -14% | 1% | x | -5%
